# Compounds with a hit are over-represented: about 1.7% of the library has one in this group of screens.
# IL1B cytotox – cytotoxicity in IL-1B stimulated HUVEC, primary screen, cytotoxicity control for IL-1B NFkB translocation project, imaging, Hoechst nuclear count, IL-1B stimulus | cell count reduction, % at 2 µM | AID 845, 2007 | hit rate 0.41% among 94,000 | HUVEC cell count loss;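 active = cell count reduction more than 3 SD above the screen-wide mean, cut at about 70% in these data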;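 note: normalized per plate to untreated control cells as the no-loss baseline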
# HUVEC tox TNFa – cytotoxicity in TNFa-stimulated HUVEC, primary screen, cytotoxicity control for VCAM1 expression modulator project, imaging, Hoechst nuclei count | HUVEC TNFalpha-stimulated, Hoechst cell count | cell count reduction, % at 2 µM | hit rate 0.17% among 93,000 | AID 848, 2007;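 active = cell count reduction exceeding the screen mean by over 5 SD, scaled to untreated wells per plate, cut at about 78% in these data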;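 note: cells counted after 24 h of TNF alpha exposure following the 1 h pretreatment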
# VCAM1 TNFa inh – inhibitors of TNFa-induced VCAM1 expression, primary screen, imaging, HUVEC, TNFa stimulus, immunofluorescence; HUVEC TNFa-induced VCAM-1 immunofluorescence, high-content imaging; inhibition, % at 2 µM; hit rate 0.48% among 95,000; AID 802, 2007;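 active = inhibition above the batch mean plus 3 SD, with images confirmed as a hit by eye, cut at about 37% in these data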;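 note: 0% = TNF-stimulated DMSO wells and 100% = unstimulated control wells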
# IL1B NFkB pot – enhancers of NFkB p65 translocation in HUVEC – imaging, IL-1B stimulus, high-content imaging, primary screen; HUVEC IL-1B NFkB p65 nuclear translocation imaging; activation, % at 2 µM; hit rate 0.3% among 94,000;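 active = activation above 40%, about the mean plus 3 SD, also judged a hit on visual image review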;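 note: percent activation is computed from the nuclear over cytoplasmic p65 intensity ratio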
# E-sel TNF inh – E-selectin induction blockers in HUVEC – imaging, immunofluorescence, high content, primary screen; HUVEC TNFa-induced E-selectin immunofluorescence; inhibition, % at 2 µM; hit rate 0.71% among 120,000; AID 1246, 2008;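 active = inhibition above the batch mean plus 3 SD, and confirmed as a hit on visual image review, cut at about 43% in these data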;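 note: 0% = TNF-stimulated DMSO wells and 100% = unstimulated control wells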
# NFkB transloc inh – inhibitors of IL-1B driven NFkB p65 nuclear import, primary screen, imaging, HUVEC, IL-1B stimulus, high-content imaging; AID 796, 2007; hit rate 0.43% among 94,000; inhibition, % at 2 µM; HUVEC IL-1B NFkB p65 nuclear translocation imaging;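 active = inhibition above about 30% together with a positive call from visual inspection of the well image, limit read from the data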;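 note: nuclear over cytoplasmic p65 intensity ratio measured by imaging; 0% = IL-1B stimulated DMSO wells and 100% = unstimulated DMSO wells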
# Starred values were filed as active, the others as inactive; ? = inconclusive; nt = no result shown.
SMILES,IL1B cytotox,HUVEC tox TNFa,VCAM1 TNFa inh,IL1B NFkB pot,E-sel TNF inh,NFkB transloc inh
CC(=O)CCc1c[nH]c2c(C(=O)O)cccc12,-5,6,-10,-41,-2,41*
CCCn1c(SCC(=O)NCc2ccco2)nnc1C(C)C,18,82*,84*,-2,-26,2
CCN1C(=O)S/C(=C/c2ccc(Sc3nc4ccccc4[nH]3)o2)C1=O,nt,nt,nt,nt,10,nt
CCCn1c(SCC(=O)Nc2ccccc2-c2ccccc2)nnc1-c1ccoc1C,nt,nt,nt,nt,-15,nt
O=C(c1ccccc1)N1CCc2ccccc21,-2,0,-7,14,14,-14
COC(=O)c1c(NC(=O)C2COc3ccccc3O2)sc2c1CCN(Cc1ccccc1)C2 (stereo unspecified),nt,nt,nt,nt,63*,nt
COC(=O)CCS(=O)(=O)c1ccc(Cl)c(Cl)c1,95*,-4,-4,15,-21,-15
COc1ccccc1CC(=O)Nc1ccc(-c2noc(COc3ccc(Br)cc3)n2)cc1,-8,-13,8,50*,8,-50
Cc1nc2sc(C(c3ccc(Cl)cc3)N3CC(C)OC(C)C3)c(O)n2n1 (stereo unspecified),13,37,36*,-4,10,4
Cc1cccc(N(CC(=O)N/N=C/c2ccc(OCC(=O)NCc3ccco3)cc2)S(C)(=O)=O)c1C,-10,44,78*,14,-3,-14
CCOc1cc(S(=O)(=O)Nc2ccccc2CC)ccc1Cl,10,79*,98*,-29,1,29
CCCCCc1nc2ccccc2c(=O)n1NC(=O)c1c(O)c2cccc3c2n(c1=O)CCC3,2,-21,8,7,72*,-7
COc1ccc(CN2C(=O)c3ccccc3C(/C=N\OCc3ccc(F)cc3)C2=O)cc1 (stereo unspecified),-39,-14,3,2,-14,-2
Cc1nc2scc(-c3ccccc3)c2c(=O)n1N,12,0,2,-3,nt,3
CC1Oc2ccccc2C=C1/C=C1/SC(N2CCOCC2)=NC1=O (stereo unspecified),0,13,52*,-10,0,10
COc1ccc(CCN(C)c2ccc(S(=O)(=O)N3CCCC3)cc2[N+](=O)[O-])cc1OC,nt,nt,nt,nt,58,nt
CC1(C)CC(=O)c2sc(NC(=O)c3ccc4ncsc4c3)nc2C1,-4,-25,-6,-9,0,9
CN(CC(=O)NCc1ccncc1)S(=O)(=O)c1ccccc1,-5,-14,2,4,14,-4
O=Cc1ccc(OCc2ccccn2)cc1,12,-26,-1,1,45*,-1
C#CC(C)(C)NC(=O)c1sccc1Oc1ccc(F)cc1[N+](=O)[O-],nt,nt,nt,nt,-5,nt
C=C(C)c1cccc(C(C)(C)NC(=O)Nc2ccc(Cl)cn2)c1,nt,nt,nt,nt,2,nt
COC(=O)CSc1nc2nc(C)c(Br)cc2[nH]1,-23,100*,?,-4,11,4
O=C1COc2ccc(S(=O)(=O)Nc3ccc4c(c3)OCO4)cc2N1,nt,nt,nt,nt,-14,nt
CCOc1ccc2nc(NC(=O)CSC3=NCCS3)sc2c1,-14,1,-4,6,29,-6
CCC(Sc1nc2c(c(=O)n1CC)SC(C)C2)C(=O)OC (stereo unspecified),2,10,-18,16,65*,-16
SMILES,IL1B cytotox,HUVEC tox TNFa,VCAM1 TNFa inh,IL1B NFkB pot,E-sel TNF inh,NFkB transloc inh
CN(C)CC(C)(C)CNS(=O)(=O)c1ccc(OC(F)(F)F)cc1,nt,nt,nt,nt,-22,nt
O=C(COC(=O)C1(c2ccc(F)cc2)CCCC1)NC1CC1,1,-23,13,-8,12,8
Cc1cc(C)n(-c2nc3ccccc3nc2N2CCCCCC2)n1,-2,-15,-5,-1,5,1
Cc1nn(-c2ccccc2)c2sc(C(=O)O)cc12,nt,nt,nt,nt,97*,nt
COc1cccc(CSc2nc3ccccc3cc2C=O)c1,72*,31,90*,-43,-34,43*
CCOC(=O)C(=CN(CCc1ccccc1)CC(=O)OC)C(=O)OCC,nt,nt,nt,nt,-11,nt
COc1cccc(-c2nc(CS(=O)CC(=O)NCCCOC(C)C)c(C)o2)c1 (stereo unspecified),-14,-9,-1,-10,-15,10
CCOC(=O)C1CCCN(Cc2cc(Br)c(OC)cc2OC)C1 (stereo unspecified),84*,-14,8,-98,-3,98*
O=C1CC(O)(C(F)F)Oc2ccc3ccccc3c21 (stereo unspecified),-15,7,33,3,-39,-3
COc1ccc(OC)c(C2C3=C(CCCC3=O)NC3=C2C(=O)CCC3)c1,-9,6,-7,2,12,-2
